In all, about 1,400 compounds went through this assay and about 1,100 (79%) were called active.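 How the source made its calls: active means fitted half-maximal concentration of a falling signal no higher than twice the top valid dose in every test run; inconclusive means runs disagree, or flat partial inhibition, or poor fit; inactive means every run inactive: flat, wrong direction, or potency beyond limit.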 So high a share suggests a set chosen from earlier hits. Not all results are given here. Entries with a potency or affinity are not part of this list.

The test is described as follows: inhibitors of clade B AD8 Env fusion, dose response, cell-based, cherry-pick (AID 652062). The conditions noted are these: HeLa-AD8 Env / CEM-CCR5 cell fusion, luciferase; at 35 µM (top of the series) unless noted.
Take `C[C@@H]1CN([C@@H](C)CO)C(=O)c2cc(NC(=O)c3ccncc3)ccc2O[C@H]1CN(C)Cc1ccncc1`: the activity change, negative = inhibition is 56.3%.
With `COc1ccc(CN(C)C[C@@H]2Oc3ccc(NC(=O)Nc4ccc(OC)cc4)cc3C(=O)N([C@H](C)CO)C[C@@H]2C)cc1`, the activity change, negative = inhibition was 64%.
On to `O=c1[nH]c(=O)n([C@H]2C[C@H](O)[C@@H](CO)O2)cc1F`, for which the activity change, negative = inhibition was -10.2%.
The figure for `Cc1cc(C)nc(/N=C(\N)Nc2ccc(CC(=O)OC(C)C)cc2)n1` is 39.8%.
For `C[C@@]12C(=O)N(Cc3ccc(F)cc3)CC(=O)N1[C@H]1c3cc(Cl)ccc3OC[C@@H]1[C@@H]2c1ccccc1`, the activity change, negative = inhibition came to 19.5%.
The figure for `CN(C[C@H](Cc1ccccc1)N(C[C@H](c1ccccc1)N(CCc1ccccc1)N=O)N=O)N=O` is -5.55%; for `C[C@@H]1CN([C@@H](C)CO)C(=O)c2cc(NS(=O)(=O)c3ccccc3)ccc2O[C@H]1CN(C)Cc1ccc(Oc2ccccc2)cc1` it is 132%.
Turning to `Cc1ccc(S(=O)(=O)Nc2ccc3c(c2)C(=O)N([C@H](C)CO)C[C@@H](C)[C@H](CN(C)S(=O)(=O)c2ccc(F)cc2)O3)cc1`, the activity change, negative = inhibition was -22.9% [at 16 µM].
As to `Cc1ccc(S(=O)(=O)Nc2ccc3c(c2)CC(=O)N([C@@H](C)CO)C[C@H](C)[C@@H](CN(C)Cc2ccc(-c4ccccc4)cc2)O3)cc1`, the activity change, negative = inhibition is 215% [at 18 µM].
For `O=C(C1CCCCC1)N1CCCC(c2nc3c(nnn3Cc3ccccc3)c(=O)[nH]2)C1` (stereo not given), the activity change, negative = inhibition is -8.09% [at 16 µM].
For the molecule `Cc1ccc(S(=O)(=O)N(C)C[C@@H]2Oc3ccc(NS(=O)(=O)c4c(C)noc4C)cc3CC(=O)N([C@H](C)CO)C[C@@H]2C)cc1`, the activity change, negative = inhibition is -10.8%.
For the molecule `C[C@H](CO)N1C[C@H](C)[C@H](CN(C)S(=O)(=O)c2ccccc2)Oc2ccc(NS(=O)(=O)c3ccc(F)cc3)cc2CC1=O`, the activity change, negative = inhibition stood at 10.2%.
As for `C[C@H](CO)N1C[C@H](C)[C@@H](CN(C)S(=O)(=O)c2ccc(F)cc2)Oc2ccc(NS(=O)(=O)c3cn(C)cn3)cc2CC1=O`, the activity change, negative = inhibition stood at 35.3%.
The figure for `CCNc1ncnc2c1cnn2C1CCCO1` (stereo not given) is -11.7%.
Consider `C[C@@H]1CN([C@@H](C)CO)C(=O)Cc2cc(NC(=O)NC3CCCCC3)ccc2O[C@@H]1CN(C)S(=O)(=O)c1ccc(Cl)cc1`, for which the activity change, negative = inhibition is -18.9%.
For the molecule `COc1cccc(CNC(=O)C[C@@H]2C=C[C@H](NC(=O)C3CCC3)[C@H](CO)O2)c1`, the activity change, negative = inhibition turned out to be 64%.
As for `O=C(Nc1cccc(F)c1)N[C@H]1CC[C@@H](CCNS(=O)(=O)c2cccc(Cl)c2)O[C@H]1CO`, the activity change, negative = inhibition was 15.8%.
In the case of `CCS(=O)(=O)N[C@H]1CC[C@@H](CC(=O)NCc2ccc(Cl)cc2)O[C@@H]1CO`, the activity change, negative = inhibition was found to be 46.4%.
Turning to `C[C@H](CO)N1C[C@H](C)[C@H](CN(C)C(=O)Nc2ccccc2)Oc2c(NS(=O)(=O)c3ccc(F)cc3)cccc2C1=O`, the activity change, negative = inhibition amounted to 63.4% [at 8 µM].
On to `CNC[C@@H]1Oc2c(N)cccc2C(=O)N([C@@H](C)CO)C[C@@H]1C`, for which the activity change, negative = inhibition is -6.55%.
Take `C[C@H]1CN([C@@H](C)CO)C(=O)c2cccc(NC(=O)C3CCCCC3)c2O[C@H]1CN(C)S(C)(=O)=O`: the activity change, negative = inhibition was determined as 43.4%.
Consider `C[C@@H]1CN([C@H](C)CO)C(=O)c2cccc(NS(=O)(=O)c3ccc(Cl)cc3)c2O[C@H]1CN(C)CC1CCCCC1`, for which the activity change, negative = inhibition was found to be 87% [at 8 µM].
As to `C[C@@H]1CN([C@H](C)CO)C(=O)c2cccc(NC(=O)c3cnccn3)c2O[C@H]1CN(C)Cc1ccccc1`, the activity change, negative = inhibition is 8.76%.
On to `COc1ccccc1N/C(N)=N/c1nc(CSc2ccc(C)cc2)cc(=O)[nH]1`, for which the activity change, negative = inhibition was -51.5%.
The figure for `CCOC(=O)c1ccc(NC2c3ncccc3C(=O)N2Cc2ccc(F)cc2)cc1` (stereo not given) is -27%.
As to `CCOC(=O)C1=C(C)N=C2c3ccccc3C(=O)C2C1c1ccc(Cl)cc1` (stereo not given), the activity change, negative = inhibition is -84.7%.
Consider `CC(CCc1ccco1)NC(=O)CCc1nnc2ccc(NCc3ccccc3Cl)nn12` (stereo not given), for which the activity change, negative = inhibition was found to be 87.2%.
As to `COc1cccc(S(=O)(=O)N[C@H]2CC[C@@H](CCN)O[C@@H]2CO)c1`, the activity change, negative = inhibition amounted to 11.2%.
`COc1cccc(S(=O)(=O)N[C@@H]2CC[C@H](CCN)O[C@H]2CO)c1`: the activity change, negative = inhibition was determined as 3.96%.
With `O=C(Nc1cc2c3c(c1)CC(=O)N3CCC2)c1ccc(Cl)cc1`, the activity change, negative = inhibition was 197% [at 16 µM].
As for `COc1ccccc1CNC(=O)C[C@H]1C[C@@H]2c3cc(NC(=O)c4cccnc4)ccc3O[C@@H]2[C@@H](CO)O1`, the activity change, negative = inhibition is 64.7%.
As to `CCCNC(=O)C[C@@H]1C[C@H]2c3cc(NC(=O)c4cccnc4)ccc3O[C@H]2[C@H](CO)O1`, the activity change, negative = inhibition was 6.61%.
Consider `CC1CCN(C(=O)c2ncn3c2C(=O)NC[C@@H]3C)CC1`, for which the activity change, negative = inhibition was determined as 15.1%.
With `CCN(CC)C(=O)c1ncn2c1C(=O)NC[C@@H]2C`, the activity change, negative = inhibition was -31.4%.
As for `CCCC#Cc1ccc2c(c1)O[C@@H](CN(C)C(=O)C1CCCCC1)[C@H](C)CN([C@H](C)CO)S2(=O)=O`, the activity change, negative = inhibition was found to be 90.1% [at 16 µM].
Regarding `C[C@@H]1CN([C@@H](C)CO)S(=O)(=O)c2ccc(-c3ccc(F)cc3)cc2O[C@H]1CN(C)C(=O)C1CCCCC1`, the activity change, negative = inhibition is -27.8%.
With `CC(C)C#Cc1ccc2c(c1)O[C@@H](CN(C)C(=O)C1CCCCC1)[C@H](C)CN([C@H](C)CO)S2(=O)=O`, the activity change, negative = inhibition stood at 41.8% [at 16 µM].
With `Cc1ccc(-c2ccc3c(c2)O[C@@H](CN(C)C(=O)C2CCCCC2)[C@H](C)CN([C@H](C)CO)S3(=O)=O)cc1`, the activity change, negative = inhibition is 53.1% [at 16 µM].
On to `CCC(=O)N(C)C[C@H]1Oc2cc(/C=C/c3ccccc3)ccc2S(=O)(=O)N([C@@H](C)CO)C[C@H]1C`, for which the activity change, negative = inhibition is -29.3%.
With `C[C@@H]1CN([C@H](C)CO)S(=O)(=O)c2ccc(C#Cc3cccc(F)c3)cc2O[C@@H]1CN(C)C(=O)CN1CCOCC1`, the activity change, negative = inhibition worked out at 80.2%.
